Compound activity from PubChem.
Sampled rows, rich in hits. Any-hit rate of the full collection: about 3.9%.
GDH-TPI counter-1: counter-screen for M. tuberculosis FBA inhibitors: GDH-TPI coupled enzymes; AID 588335; GDH-TPI coupled enzyme counterscreen, NADH absorbance; inhibition, % at 4.8 µM; hit rate 1.2% among 360,000;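 also: 0% = DMSO wells and 100% = wells lacking the enzyme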
Mtb FBA inh: inhibitors of M. tuberculosis fructose-bisphosphate aldolase | purified M. tuberculosis FBA, fluorescence read-out | inhibition, % at 1 µM | hit rate 2.3% among 360,000 | AID 588726; in the data active = inhibition above about 27%;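 also: 0% = vehicle and 100% = reference inhibitor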
Target sequence (P9WQA3 whole entry, looked up): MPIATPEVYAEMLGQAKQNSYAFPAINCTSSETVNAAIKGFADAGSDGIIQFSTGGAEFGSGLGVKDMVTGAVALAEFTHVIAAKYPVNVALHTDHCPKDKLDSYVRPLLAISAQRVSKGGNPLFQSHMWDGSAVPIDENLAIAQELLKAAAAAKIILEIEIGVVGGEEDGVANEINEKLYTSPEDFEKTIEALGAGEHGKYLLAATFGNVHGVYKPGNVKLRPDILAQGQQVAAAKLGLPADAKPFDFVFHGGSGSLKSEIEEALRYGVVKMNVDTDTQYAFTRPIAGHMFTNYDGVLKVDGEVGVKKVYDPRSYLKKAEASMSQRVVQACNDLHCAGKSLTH
CCHFV vOTU inh: blocks the CCHF virus ovarian tumor domain protease; CCHFV vOTU protease, Pep-AMC fluorescence; inhibition, % at 11.5 µM; hit rate 0.55% among 370,000; AID 651958; also: 0% = vehicle wells with enzyme and 100% = no enzyme wells
Vc quorum ag: induces V. cholerae light production without autoinducers; V. cholerae BH1578 lux reporter, luminescence, 6 h; activation, % at 18.7 µM; hit rate 0.16% among 350,000; AID 588436; in the data active = activation mostly above about 9.7%, no sharp cut-off
Mtb FBA inh conf: Mtb FBA inhibition, confirmed; shares compounds with Mtb FBA inh; purified M. tuberculosis FBA, fluorescence read-out; inhibition, % at 1 µM; hit rate 78% among 5,600; AID 651616; in the data active = inhibition above about 27%;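 also: 0% = vehicle wells and 100% = reference inhibitor wells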
GDH-TPI counter-2: GDH-TPI inhibition counter-screen for FBA inhibitors | shares compounds with Mtb FBA inh | GDH-TPI coupled enzyme counterscreen, fluorescence | inhibition, % at 1 µM | hit rate 81% among 5,600; in the data active = inhibition above about 10%
Numbers without * were called inactive; i = inactive; x = no result shown; + = active, no number. Rule as the data show it, unless noted: active = inhibition above about 30%; inactive = the rest.

SMILES | GDH-TPI counter-1 | Mtb FBA inh | CCHFV vOTU inh | Vc quorum ag | Mtb FBA inh conf | GDH-TPI counter-2
COc1ccccc1-n1c(SCc2cc(=O)oc3cc(O)ccc23)nc2ccccc2c1=O | 8 | 72* | 7 | 0 | 2 | 2
C=CCn1c(SCc2ccc(Cl)cc2)nc2c1c(=O)[nH]c(=O)n2C | -1 | -4 | -2 | 0 | x | x
O=C(Cc1nc2ccccc2[nH]1)N/N=C/c1ccccc1 | 5 | 19 | -13 | 0 | x | x
Cc1cccc(NC(=O)CSCC(=O)NNC(=O)c2ccoc2C)c1 | 0 | 3 | 12 | i | x | x
CCC(C)Sc1cccc(-c2nc3cc(C)ccn3c2NCc2ccccc2)c1 (stereo not given) | 12 | 33* | -1 | -7 | 49* | 36*
CCOC(=O)COc1nc(-c2ccco2)cc(-c2ccco2)c1C#N | 15 | 80* | -124 | 0 | 16 | 14*
Cc1ccccc1NC(=O)/C=C/c1ccc([N+](=O)[O-])s1 | 23 | -5 | x | -3 | x | x
Cn1cc(C2NC(=O)c3ccccc3N2)c2ccccc21 (stereo not given) | 8 | 13 | 12 | i | x | x
COc1cccc2sc3cc(NCc4ccc5c(c4)OCO5)ccc3c(=O)c12 | 39* | 53* | -36 | i | 23 | 19*
COc1ccc2oc(=O)c(C(=O)NCc3cccnc3)cc2c1 | 4 | 44* | -71 | x | -4 | -5
CC1(C)CC(=O)c2cc(OCC(=O)NCCN3CCOCC3)ccc2O1 | 3 | 34* | -49 | 0 | 57* | 40*
O=C(CN1C(=O)CCC1=O)Nc1nc(-c2nc3ccccc3s2)cs1 | -2 | 34* | -8 | 0 | 10 | 4
CC(=O)N1CCN(c2nc(-c3ccco3)c3c(c2C#N)CC(C)(C)SC3)CC1 | 5 | 2 | 3 | i | x | x
COC(=O)[C@]12C[C@H](CC(=O)NCc3ccc(OC)c(OC)c3)C(=O)N(Cc3ccccc3)C1=C[C@H](C(C)(C)C)O[C@@H]2C | x | x | 13 | x | x | x
N#CC1=C(c2ccccc2)/C(=C/c2ccccc2)OC1=O | 23 | 7 | -9 | i | x | x
O=C(NC1=NCCS1)c1cc(-c2cccs2)nc2ccccc12 | 17 | 44* | -56 | i | 87* | 63*
COc1ccc(Nc2c(-c3ccco3)nc3ccc(C)cn23)cc1 | 22 | 18 | -7 | -4 | x | x
Cc1ccc(C(=O)OCC(=O)NCc2cccs2)s1 | -1 | 1 | 3 | i | x | x
CCc1cc(=O)oc2cc(C)cc(OCC(=O)N3CCC(C(=O)O)(c4ccccc4)CC3)c12 | 14 | 88* | -10 | 0 | 7 | -7
Cc1cccc(C=Nc2ccc3c(c2)oc2ccccc23)c1O | 9 | 36* | 6 | -2 | 151* | 117*
CC(C)NC(=O)c1cc(-c2cccs2)nc2ccccc12 | 1 | 71* | -148 | i | 145* | 113*
Cc1cc(C)n2nc(N)nc2n1 | 5 | 1 | 5 | i | x | x
COc1cc2c(cc1O)CC1c3c(cc(O)c(OC)c3-2)CCN1C (stereo not given) | -11 | 27* | 5 | -1 | 101* | 95*
COC(=O)c1oc2nc(C)cc(C)c2c1N | 16 | 69* | -41 | 0 | 47* | 40*
COc1ccc2oc(C(=O)OCC(=O)Nc3ccc(C(=O)N(C)C)cc3)c(C)c2c1 | 9 | 28* | -6 | i | 44* | 44*
SMILES | GDH-TPI counter-1 | Mtb FBA inh | CCHFV vOTU inh | Vc quorum ag | Mtb FBA inh conf | GDH-TPI counter-2
COc1ccc(S(=O)(=O)N2CCN(c3ccc(F)cc3)CC2)cc1C(=O)N1CCCC1 | -4 | 4 | 5 | -2 | x | x
CCOC(=O)c1c(NC(=O)C2C3C=CC(C3)C2C(=O)O)sc2c1CCC(CC)C2 (stereo not given) | 14 | 34* | 13 | -4 | -1 | 2
CCN1C(=O)[C@H]2[C@H]3CN=C(SC)N3[C@@](Cc3ccccc3)(C(=O)OC)[C@H]2C1=O | 4 | 6 | 6 | i | x | x
COc1cccc(-c2cc(C(F)(F)F)nc(-n3cncn3)n2)c1 | 8 | 1 | -9 | i | x | x
O=C(CCn1cnc2ccccc21)N/N=C/C=C/c1ccccc1 | 21 | 2 | -8 | 0 | x | x
COC(=O)C1=CN(Cc2cccs2)C=C(C(=O)OC)C1c1cccc(Cl)c1 | 7 | 71* | -56 | 4 | 65* | 53*
CNc1oc(-c2ccco2)nc1C#N | 9 | 68* | -11 | i | 46* | 45*
CC1(C)CC(=O)c2cc(OCC(=O)N3CCCCCC3)ccc2O1 | 0 | 46* | -104 | 0 | 88* | 95*
CCN(CC)CCN(C)Cc1nc(C(c2ccccc2)c2ccccc2)no1 | 9 | -3 | 5 | -1 | x | x
Cc1ccc(-c2nnc(SCC(=O)NCC3CCCO3)n2C)cc1 (stereo not given) | 1 | 1 | -4 | -3 | x | x
CN1C(=O)[C@H]2[C@@H](C3CC3)N3C(=O)CN(Cc4ccccn4)C(=O)[C@@]3(Cc3ccccc3)[C@H]2C1=O | -2 | 68* | 5 | i | 70* | 57*
CSc1ccc(C2NC(=O)c3ccccc3N2)cc1 (stereo not given) | 4 | 48* | -68 | -1 | 23 | 16*
C[C@H]1C(c2ccc(F)cc2)=NN(c2ccccc2)[C@@H]1CO | 13 | 23 | -31 | i | x | x
OCCNc1nc(Nc2cccc(O)c2)nc2ccccc12 | 12 | 1 | -3 | i | x | x
CCOC(=O)c1c(-c2ccccc2)cn2c(C)cc(C)nc12 | 6 | 30* | -34 | 0 | 90* | 56*
C[C@H](CO)N1C[C@H](C)[C@H](CN(C)C(=O)Cc2ccccc2)OCc2cnnn2CCCC1=O | -4 | 2 | -2 | i | x | x
COc1ccc(OC)c(/C=C/C(=O)NCCc2nc3ccccc3[nH]2)c1 | 16 | 50* | -60 | 0 | 83* | 53*
CCCCCCC(=O)Nc1ccc(Cl)cn1 | 11 | 0 | -3 | 0 | x | x
O=C(CSc1nnc2c(n1)[nH]c1ccccc12)Nc1ccc(N2CCOCC2)cc1 | 7 | 1 | 4 | 0 | x | x
NS(=O)(=O)c1ccccc1NC(=S)Nc1ccccc1S(N)(=O)=O | -12 | 62* | 8 | 1 | + | 167*
Cc1ccc(S(=O)(=O)c2c(N)n(Cc3ccco3)c3nc4ccccc4nc23)cc1 | 31* | 82* | -98 | 0 | 39* | 30*
COc1ccc2[nH]c3c(=O)n4c(nc3c2c1)SCC4 | 8 | 50* | -47 | i | 12 | 10
COc1ccc(-c2ccnc3c(Br)c(C)nn23)cc1 | 6 | -2 | 2 | 0 | x | x
